# GBA enhancer = GBA activity enhancers in patient fibroblasts, primary screen, cell-based. Lysosomal acid glucosylceramidase (Homo sapiens), P04062. 30,000 tested, 0.44% active. activation, % at 10 µM. L444P Gaucher fibroblasts, 4-MU-glucoside fluorescence, 3 days; in the data active means activation above about 65%;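 further: 0% = vehicle wells and 100% = positive control wells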
# Target sequence (P04062 whole entry L483P): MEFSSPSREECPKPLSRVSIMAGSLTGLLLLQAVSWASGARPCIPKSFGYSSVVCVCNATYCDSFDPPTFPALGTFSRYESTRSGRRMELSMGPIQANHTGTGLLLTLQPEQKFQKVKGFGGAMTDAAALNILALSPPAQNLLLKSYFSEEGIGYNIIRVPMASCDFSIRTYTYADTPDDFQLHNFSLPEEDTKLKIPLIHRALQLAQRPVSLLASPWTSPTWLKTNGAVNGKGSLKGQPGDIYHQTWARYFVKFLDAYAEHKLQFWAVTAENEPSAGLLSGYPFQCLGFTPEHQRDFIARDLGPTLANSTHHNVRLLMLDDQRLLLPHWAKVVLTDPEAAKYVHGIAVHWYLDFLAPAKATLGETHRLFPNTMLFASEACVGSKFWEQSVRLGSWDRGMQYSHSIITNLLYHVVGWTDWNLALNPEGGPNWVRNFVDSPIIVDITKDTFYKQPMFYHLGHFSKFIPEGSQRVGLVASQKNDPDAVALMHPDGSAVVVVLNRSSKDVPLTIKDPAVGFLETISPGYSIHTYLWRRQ
# Active calls of the source: *. This is one part of a sample in which hits are shown more often than they occur.
SMILES,GBA enhancer
O=C(CCCNS(=O)(=O)c1cccc2nsnc12)NCCc1ccccc1,3
CCOc1ccc(-n2cc(C(=O)Nc3cccc(C)n3)c3cc(OC)c(OC)cc3c2=O)cc1,9
COc1cccc(S(=O)(=O)NCc2ccc(C(=O)NCC3CCCO3)cc2)c1 (stereo not given),2
CC(OC(=O)c1nsc(Cl)c1Cl)C(=O)NCc1cccs1 (stereo not given),79*
COCCn1c(=N)c(C(=O)NCCc2ccc(OC)cc2)cc2c(=O)n3cccc(C)c3nc21,-24
Cc1ccc(N2C(=O)Nc3ccc(Br)cc3C2(O)C(=O)NCCCN(C)C)cc1C (stereo not given),119*
CCc1nc2ccccc2n1Cc1cc(=O)n2cc(C)ccc2n1,-15
CCOC(=O)c1c(C)n(C)c2ccc(OC(C)C(=O)OC)cc12 (stereo not given),72*
CC(C)n1c(SCC(N)=O)nc2c1c(=O)[nH]c(=O)n2C,12
CCCCN(CCCC)S(=O)(=O)c1ccc(C(=O)Nc2nnc(CSC)o2)cc1,10
Cc1cc(=O)n(C)c(=O)n1CC(=O)N1CCCCCC1,5
CN(CC(=O)NCCN1CCN(Cc2ccccc2)CC1)S(=O)(=O)c1cccc2nsnc12,17
COc1ccc(S(=O)(=O)N(CC(=O)NCC2CCCO2)c2ccccc2)cc1OC (stereo not given),75*
CCC(Sc1nc(C)cc(=O)[nH]1)C(=O)Nc1nnc(C)s1 (stereo not given),-21
COc1ccccc1N(CCC#N)C(=O)CSc1nc(-c2ccccc2)cn1N,-2
Cc1cc(C)cc(N(CC(=O)NCc2cccnc2)S(C)(=O)=O)c1,-8
Fc1ccccc1N1CCN(Cc2nc(-c3ccc(Cl)cc3Cl)no2)CC1,1
CCN(c1ccccc1)S(=O)(=O)c1cnc[nH]1,10
CCC(=O)N1CCN(c2ccccc2NC(=O)COc2cc(C)ccc2C(C)C)CC1,-1
Cc1[nH]nc2c1C(c1cccc(O)c1)C1=C(CC(C)(C)CC1=O)N2 (stereo not given),5
Cc1ccc(C)c(NC(=O)C2CC=CCC2C(=O)O)c1 (stereo not given),13
CC(=O)c1cccc(NC(=O)N2CCCC2C(=O)NC2CCCCC2)c1 (stereo not given),-10
O=c1oc2ccccc2cc1C1=Nn2c(nnc2-c2cccnc2)SC1,-9
O=C(CN1C(=O)C2(OCCCO2)c2ccccc21)NCc1ccccc1,-4
Cn1c(Cc2ccccc2)nnc1SCC(=O)Nc1ccccc1N1CCOCC1,96*
SMILES,GBA enhancer
CC(=O)c1cccc(NC(=O)C=C(C)C)c1,1
O=C(NC1CCCC1)C1CCN(S(=O)(=O)c2cccc3cccnc23)CC1,4
Cc1ccc2c(c1)[C@H]1OCC[C@H]1[C@@H](c1ccncc1)N2,72*
CCn1c(SCC(=O)O)nnc1C1CCCCC1,4
CCOC(=O)c1ccc(NC(=O)CSC2=NC(=O)C(CC)C(=O)N2)cc1 (stereo not given),145*
COc1cc(OC)cc(-c2nnc(SCc3c(F)cccc3Cl)o2)c1,-36
COc1ccc(C2CNC(=O)C2)cc1OC1CCCC1 (stereo not given),-9
CN=C1SC(CC(=O)Nc2sc(C)c(C)c2C(=O)OC)C(=O)N1C (stereo not given),-14
CCOC(=O)c1ccc(NC(=O)CSc2nnc(C)n2-c2ccccc2)cc1,9
O=C(C1CCCN1S(=O)(=O)c1ccc(Cl)c(Cl)c1)N1CCCCC1 (stereo not given),-14
N#CCc1ccc(NC(=O)Nc2cccc(Cl)c2)cc1,70*
Cc1cccc(OC(C)C(=O)N(Cc2cccs2)C2CCS(=O)(=O)C2)c1C (stereo not given),6
C=CCn1c(Cc2cccs2)nnc1SCC(=O)c1cccc(Br)c1,15
C=CCn1c(-c2ccco2)n[nH]c1=S,6
COc1ccc(CNC(=O)CCCNS(=O)(=O)c2cccc3nonc23)cc1,183*
Cc1nc(CNS(=O)(=O)c2ccc3c(c2)OCCO3)cs1,5
O=c1cc(NCc2ccco2)[nH]c(=O)n1-c1ccc(Br)cc1,-34
CCn1c(C(=O)NCc2cccnc2)cc2sc(Cl)cc21,-22
CC(CS(=O)(=O)c1cccc2cccnc12)N1CCCCC1 (stereo not given),108*
Cc1ccc2[nH]c(=O)c(CN(CCCN3CCOCC3)C(=O)Nc3cccc(Cl)c3)cc2c1,-50
CC(=O)N1CCc2cc(Br)cc(S(=O)(=O)NCCCN3CCCC(C)C3)c21 (stereo not given),3
O=C(OCc1nc2ccc(Cl)cc2n1CCO)c1ccc2c(c1)OCO2,-16
COc1ccc(CNC(=O)C2COc3ccccc3O2)c(OC)c1 (stereo not given),12
COc1ccccc1C(c1nnnn1C(C)(C)C)N1CCN(Cc2ccncc2)CC1 (stereo not given),0
Cc1cc(=O)oc2cc3c(cc12)OCCN3,14
SMILES,GBA enhancer
Cn1c(Cc2ccccc2)nnc1SCC(=O)NC1CCCCC1,-2
CCC(c1nnc(SCc2nc3ccccc3s2)n1Cc1ccccc1)N(C)C (stereo not given),0
Cn1nnnc1SCCNC/C=C/c1ccccc1,0
Cc1sc(NC(=O)CSc2nnc(C)c(=O)[nH]2)c(C#N)c1C,-10
COCCn1c(C)cc(C(=O)CSc2nnc3scc(-c4ccc(Cl)cc4)n23)c1C,6
CCOc1ccccc1-n1c(SCC(=O)N(CC)CC)nnc1-c1ccccn1,0
CCC1C(=O)N=C(SCC(=O)Nc2cccc3ccccc23)NC1=O (stereo not given),4
CCn1c(CC(=O)Nc2ccc(C)cc2)nnc1SCC(=O)N1CCN(c2ccccc2)CC1,-4
Cc1ccccc1OCC(=O)N(Cc1cccs1)C1CCS(=O)(=O)C1 (stereo not given),147*
O=C1Nc2ccccc2C(O)(C(=O)NCc2ccco2)N1c1ccc(Cl)cc1 (stereo not given),-30
CC1(C)NC(=O)N(CNc2cc(Cl)ccc2Cl)C1=O,-13
COc1ccccc1-c1nnc(SCC(=O)OC(C)C)o1,-4
Cc1ncsc1CCSc1nc2ccccc2c(=O)n1C,-19
Brc1cnn(-c2nc(N3CCOCC3)nc(N3CCOCC3)n2)c1,-4
O=S(=O)(NC1CCCCC1)c1ccc(Cl)s1,-41
Cc1cccc2sc(NC(=O)CN(C)S(=O)(=O)c3cccs3)nc12,76*
COc1ccc(S(=O)(=O)NCC(=O)N(CC(=O)NCC2CCCO2)c2ccccc2C)cc1 (stereo not given),72*
C=CCSc1nc(N)c(C(=O)Nc2ccccc2C)cc1C(N)=O,6
COc1ccc(Cl)cc1NC(=O)CSc1nncn1-c1cccnc1,-7
CCCCCCC1/C(=N/O)CCC1C(=O)OC (stereo not given),0
O=C(COC(=O)c1ccccc1S(=O)(=O)N1CCCCC1)NCC(F)(F)F,-2
COc1cc(Cl)c(C)cc1NC(=O)COC(=O)c1cnc(C)cn1,-2
CC(C)=CC(=O)Nc1ccc(Br)cc1,-1
CC(C)CCn1nnnc1C(c1ccccc1F)N1CCC(C(N)=O)CC1 (stereo not given),18
COC(=O)Nc1nc2c(C)cccc2s1,-9
CCOc1ccccc1-n1c(SCC(N)=O)nnc1-c1ccc(O)cc1,116*
Cc1ccn2cc(C(=O)Nc3ccccc3N3CCOCC3)nc2c1,92*

# Bioassay records: PubChem BioAssay, The Scripps Research Institute Molecular Screening Center
